KDM5B inhibitor: inhibitors of human KDM5B histone demethylase; Potency, µM (highest dose often 57.7 µM), usual class: inhibitors; AID 1347165; KDM5B demethylase, FDH-coupled NADH fluorescence (FDH is formaldehyde dehydrogenase); 220,000 tested, 2.6% active; Q9UGL1; further: nearly all actives have a fitted effect of over 70% in size
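Coupled FDH/NAD⁺ fluorescence readout. KDM5BΔAP 200 nM final; compound titration, 10 min RT preincubation; substrate mix 12.5 µM H3K4me3, 25 µM 2-OG, 50 µM Fe(II), 100 µM ascorbate, 0.25 mM NAD⁺, 0.25 U/mL FDH; ΔRFU over 30 min.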
IP6K1 inh: blocks human inositol hexakisphosphate kinase 1; activity change, % (series mostly up to about 58 µM); AID 1645851; IP6K1 kinase, ADP-Glo luminescence, 2 h; hits give low values; 140,000 tested, 0.81% active; in the data active means activity change below about -25%
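ADP-Glo luminescence measures ADP made by human IP6K1 during a 2 h RT reaction with ATP/IP6 (mix at 1.3 mM/130 uM); top library doses 57.5 and 19.1 uM final.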
IP6K1 inh cnf: human IP6K1 inhibition, confirmatory; shares compounds with IP6K1 inh; recombinant IP6K1 kinase, ADP-Glo luminescence, 2 h; Potency, µM (doses to about 49 µM), usual class: inhibitors; 1,200 tested, 13% active; further: nearly all actives have a fitted effect of over 65% in size
Of the large screens only hits and unclear results are named; the others gave an inactive call (follow-up assays come after a bar, where shown). This is a sample that favours compounds with a hit; in the whole collection about 2.8% have one here. Unless noted, the call rests on the fitted dose curve; in most records, active means well fitted inhibition curve with a large enough effect; inconclusive means small, poorly fitted or top-dose-only effect; inactive means no such curve, though single readings can be large or run the other way.

O=C(O)CCC(=O)N[C@H]1CCN2C(=O)c3cc(-c4ccccc4)ccc3NC(=O)[C@H]12	none
O=C(c1ccc(-c2ccc(N3CCCCCC3)nc2)cc1)N1CCCC1	KDM5B inhibitor 25µM
Cc1ccc(NS(=O)(=O)c2ccc(N/N=C/c3cc(C)ccc3C)c([N+](=O)[O-])c2)c(C)c1	none (no result: IP6K1 inh)
COc1ccc(CC(=O)N2CCc3c(nc4cc(-c5ccccc5Cl)[nH]n4c3=O)C2)cc1	KDM5B inhibitor inconclusive
O=C(COC(=O)c1cccc(F)c1)c1ccc([N+](=O)[O-])cc1	none (no result: IP6K1 inh)
OC1CC(c2cc(NCCCn3ccc4ccccc43)ncn2)C1 (configuration not stated)	IP6K1 inh -34 | IP6K1 inh cnf inactive
CN1CCCC2(C1)CN(Cc1cccnc1)c1ccc(C(=O)NCc3cccs3)cc12 (configuration not stated)	none
CN1CCN(c2ccc(Nc3cc(-c4cccc(-n5ccc6cc(C7CC7)cc(F)c6c5=O)c4CO)cn(C)c3=O)nc2)CC1	none (no result: KDM5B inhibitor)
COc1cc(Cl)c(C)cc1NC(=O)CSc1ncc(S(=O)(=O)c2ccc(C(C)(C)C)cc2)c(=O)[nH]1	none
O=C1c2cnc(-c3ccc(F)cc3F)nc2OCCN1Cc1ccc(F)cc1F	none
Cc1cc(C(C)Nc2ccccc2C(=O)O)c2nc(N3CCOCC3)cc(=O)n2c1 (configuration not stated)	none (no result: KDM5B inhibitor) | IP6K1 inh cnf inactive
COc1ccc(N2C(=O)CSC23C(=O)N(C)c2ccccc23)cc1Cl (configuration not stated)	KDM5B inhibitor inconclusive, IP6K1 inh -26 | IP6K1 inh cnf inactive
Cc1onc(C(=O)NCc2ccc3[nH]c(-c4ccc(F)cc4)c(C)c3c2)c1CO	KDM5B inhibitor inconclusive
O=c1oc2ccc(Cl)cc2cc1-c1csc(Nc2cccc(F)c2)n1	none (no result: IP6K1 inh)
O=S(=O)(NCC1CN(CC2CC2)CC12CCCCC2)c1cccs1 (configuration not stated)	none (no result: KDM5B inhibitor)
CCN(CC)C(CNS(=O)(=O)c1ccc(C#N)cc1)c1ccsc1 (configuration not stated)	none (no result: IP6K1 inh)
O=S(=O)(c1ccc(Cl)cc1)c1nc(-c2cccs2)oc1N1CCCCC1	KDM5B inhibitor inconclusive, IP6K1 inh -27 | IP6K1 inh cnf inactive
CC(=O)Nc1cccc(-c2nc(-c3c(C)noc3C)cc3cc(C)oc23)c1	KDM5B inhibitor 35µM, IP6K1 inh -28 | IP6K1 inh cnf inactive
Cc1ccc(NC(=O)Cn2ccn3nc4c(c3c2=O)CCCCC4)cc1C	none
C[C@@H]1COC(Nc2ccc3ncnc(Nc4ccc(OCc5nccs5)c(Cl)c4)c3c2)=N1	IP6K1 inh -34 (no result: KDM5B inhibitor) | IP6K1 inh cnf inconclusive
Cn1c(=O)c2c(ncn2CCCC(=O)Nc2cccc(N3CCCC3=O)c2)n(C)c1=O	none (no result: IP6K1 inh)
O=C(NC1CCN(Cc2ccc(F)cc2)CC1)c1cccs1	none (no result: IP6K1 inh)
Cc1ccc(-c2cc(C(=O)N3CCC(c4nc(C5CCOCC5)no4)C3)c3ccccc3n2)cc1C (configuration not stated)	KDM5B inhibitor 25µM, IP6K1 inh -28 | IP6K1 inh cnf inactive
COc1cccc(C(=O)NC2CCN(c3nc4ncccc4o3)CC2)c1	KDM5B inhibitor inconclusive
COCCN1CCCC[C@]2(C[C@H](C(=O)O)[C@H](c3ccco3)N2C(=O)Cc2cccs2)C1=O	IP6K1 inh -25 (no result: KDM5B inhibitor) | IP6K1 inh cnf inconclusive
COc1ccc(Nc2ccnc(N3CCC(NC(=O)Cc4cccc(Cl)c4)CC3)n2)cc1	none (no result: KDM5B inhibitor)
O=C(NCCc1ccc(Cl)cc1)c1nc2cccnc2n(CCc2ccccc2)c1=O	none (no result: KDM5B inhibitor)
O=C(NCCc1ccc(Cl)cc1)c1nc2cccnc2n(Cc2ccccc2)c1=O	none (no result: KDM5B inhibitor)
COc1cccc(CNC(=O)[C@@H]2CCCN2c2nccc(Nc3ccccc3Cl)n2)c1	none (no result: KDM5B inhibitor)
O=C(C1C2C(=O)N(Cc3ccc(F)cc3)C[C@@]23C=C[C@@H]1O3)N1CCSCC1 (some centres not stated)	none
O=c1n(-c2ccc([N+](=O)[O-])cc2)nc2n1CCN(CC1CC1)C2	KDM5B inhibitor inconclusive
O=C(NCc1cccs1)c1ccc2c(c1)sc1nc(-c3ccccc3)cn12	KDM5B inhibitor inconclusive, IP6K1 inh -25 | IP6K1 inh cnf inconclusive
CC(C)NC(=O)c1ccc2c(c1)C1(CCN(CC3CC3)C1)CN2Cc1ccccc1 (configuration not stated)	KDM5B inhibitor 28µM
COCC(=O)NC1CCN(Cc2ccc(-c3ccccc3OC)cc2)C1 (configuration not stated)	none (no result: KDM5B inhibitor)
Cc1noc(C)c1CNC(=O)CC(C)(C)C	none
Oc1ccc(-c2nc(C3CC3)nc3c2CN(Cc2ccc(OC(F)(F)F)cc2)CC3)cc1	none
CCOc1ccc(Sc2cc(C(=O)NCCc3ccccc3)c3ccccc3n2)cc1	KDM5B inhibitor inconclusive
COc1ccc(-c2cnc3[nH]cc(CC(=O)Nc4cccc(N(C)C)c4)c3c2)cc1	KDM5B inhibitor inconclusive
CCOC(=O)C1CCN(Cc2cn3c(-c4ccc(OC)cc4)nnc3s2)CC1	IP6K1 inh -25 | IP6K1 inh cnf inactive
Cc1nn(-c2ccccc2)c2c1C(C(C)C)N(C1CCN(C(=O)c3ccccc3)CC1)C2=O (configuration not stated)	none (no result: KDM5B inhibitor)
COc1ccccc1CCNC(=O)CCc1c(C)c2cc3c(C)c(C)oc3cc2oc1=O	KDM5B inhibitor inconclusive, IP6K1 inh -25 | IP6K1 inh cnf inactive
CCOC(=O)C1CCCN(Cc2cn3c(-c4ccc(Br)cc4)nnc3s2)C1 (configuration not stated)	none
CC1CCN(C(=O)CSc2nc(-c3ccccc3)no2)CC1	KDM5B inhibitor inconclusive, IP6K1 inh -26 | IP6K1 inh cnf inconclusive

Bioassay records as filed in PubChem.
